Measurements reported in the supplement of paper PMC8728848.
The full list was thinned out, with the strongest signals kept by preference.

What was measured:
Test in all cases: glycan array binding signal (z-score within array); higher = stronger binding
Details in all cases: glycan notation: IUPAC condensed, linker removed
[1] = system: Gal(b1-3)GlcNAc(b1-3)Gal(b1-4)Glc
In short: (§1)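 The Consortium for Functional Glycomics database supplied 3228 glycan arrays, of which those lacking an available protein sequence were dropped. The binding signal, a within-array Z-score, was averaged across arrays of the same protein sequence and across linkers. Negative scores can be read as non-binding.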

[2] = system: Gal(b1-3)GlcNAc(b1-2)Man(a1-3)[GlcNAc(b1-4)][Gal(b1-3)GlcNAc(b1-2)Man(a1-6)]Man(b1-4)GlcNAc(b1-4)GlcNAc
In short: as §1

[3] = system: Gal(b1-3)GlcNAc(b1-3)Gal(b1-4)GlcNAc(b1-6)[Gal(b1-3)GlcNAc(b1-3)]Gal(b1-4)Glc
In short: as §1

[4] = system: Gal(b1-3)GlcNAc(b1-6)Gal(b1-4)GlcNAc
In short: as §1

[5] = system: Gal(b1-3)GlcNAc(b1-6)GalNAc
In short: as §1

[6] = system: Gal(b1-3)GlcNAc(b1-2)Man
In short: as §1

[7] = system: Gal(b1-3)GlcNAc(b1-3)Gal(b1-4)GlcNAc(b1-2)[Gal(b1-3)GlcNAc(b1-3)Gal(b1-4)GlcNAc(b1-6)]Man(a1-6)[Gal(b1-3)GlcNAc(b1-3)Gal(b1-4)GlcNAc(b1-2)Man(a1-3)]Man(b1-4)GlcNAc(b1-4)[Fuc(a1-6)]GlcNAc
In short: as §1

[8] = system: Gal(b1-3)GlcNAc(b1-3)Gal(b1-4)GlcNAc(b1-3)Gal(b1-4)GlcNAc(b1-2)[Gal(b1-3)GlcNAc(b1-3)Gal(b1-4)GlcNAc(b1-3)Gal(b1-4)GlcNAc(b1-6)]Man(a1-6)[Gal(b1-3)GlcNAc(b1-3)Gal(b1-4)GlcNAc(b1-3)Gal(b1-4)GlcNAc(b1-2)Man(a1-3)]Man(b1-4)GlcNAc(b1-4)[Fuc(a1-6)]GlcNAc
In short: as §1

[9] = system: Gal(b1-3)GlcNAc6S
In short: as §1

[10] = system: Gal(b1-3)[Fuc(a1-4)]GlcNAc(b1-2)Man(a1-3)[Gal(b1-3)[Fuc(a1-4)]GlcNAc(b1-2)Man(a1-6)]Man(b1-4)GlcNAc(b1-4)GlcNAc
In short: as §1

Wza (Escherichia coli), P0A930
glycan array binding signal (z-score) [1]: -0.658

LcI (Legionella pneumophila)
glycan array binding signal (z-score) [2]: 0.389
glycan array binding signal (z-score) [3]: -0.388
glycan array binding signal (z-score) [4]: -0.157
glycan array binding signal (z-score) [5]: 3.69

Epa22
glycan array binding signal (z-score) [6]: -0.018

AgI/IIC123-GFP (Streptococcus mutans)
glycan array binding signal (z-score) [7]: 5.61
glycan array binding signal (z-score) [8]: -0.036
glycan array binding signal (z-score) [4]: 0.823
glycan array binding signal (z-score) [9]: -0.244

BambL (Burhholderia ambifaria), Q0B4G1
glycan array binding signal (z-score) [1]: -0.312
glycan array binding signal (z-score) [10]: -0.317

SpGH101 (Streptococcus pneumoniae), Q8DR60
glycan array binding signal (z-score) [10]: 1.28
